This passage reports composite z-score, z-score and composite Z-score results from PubChem BioAssay.

In test [1] the test system is Human papillomavirus type 1a protein E7 (residues 44-93). The test can be described thus: small molecules binding HPV E7 44-93 – biochemical, small-molecule microarray, residues 44-93, 635 nm fluorescence, primary screen (AID 1108).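 Also: E7 fragment applied at 1 µg/mL in TBST for 1 h at 4 C; score combines spot fluorescence with its signal to noise ratio.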 The following applies: fluorescence 635 nm, higher = more signal.
Test [2] is described as follows: hepatitis C replication reporter changes, two-sided – Huh7 cells, luciferase reporter, HCV replication inhibitor project, primary screen (AID 1109).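 Also: huh7 hepatoma cells harbouring a luciferase neomycin HCV replicon reporter; luciferase luminescence as measure of HCV replicon replication; test concentration not given here.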 To be noted: Huh7 HCV replicon luciferase reporter, 48 h; higher = more signal.
Test [3] concerns the target Left-right determination factor 2 (Homo sapiens) (UniProt O00292). The test is described as follows: small molecules binding LEFTY2 protein – biochemical, small-molecule microarray, 635 nm fluorescence scan, primary screen (AID 1110). To be noted: higher = more signal.
The target of test [4] is Calmodulin-1 (Homo sapiens) (UniProt P0DP23). The test can be described thus: small molecules binding calmodulin-1 with EGTA – biochemical, small-molecule microarray, Cy5-labelled CALM1, profiling panel (AID 1111).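 Also: labelled calmodulin applied in Tris saline Tween buffer holding calcium plus EGTA and DTT.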 To be noted: Cy5-CALM1 binding fluorescence, higher = more signal.
Test [5] has the same target. The test can be described thus: small molecules binding Ca-loaded calmodulin-1 – biochemical, small-molecule microarray, Cy5-labelled CALM1, plus calcium, artefact control for SMM control-protein annotation, profiling panel (AID 1112).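 Also: score merges spot fluorescence with signal to noise from triplicate slides.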 To be noted: Cy5-CALM1 binding fluorescence, higher = more signal.
Test [6] in a line: probe aWnt5a binding to arrayed compounds – biochemical, biotinylated probe, 635/667 nm fluorescence, primary screen (AID 1113).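 Also: score merges 667 nm fluorescence intensity with signal-to-noise per printed feature.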 To be noted: small-molecule microarray, higher = more signal.
A short description of test [7]: probe aShh binding to arrayed compounds – biochemical, biotinylated probe, 635/667 nm fluorescence, primary screen (AID 1114).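 Also: probe is biotin-labelled aShh protein from a stem cell growth factor screen; measures binding of labelled protein to compounds printed on the slide; score merges feature fluorescence at 667 nm with signal-to-noise.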 To be noted: small-molecule microarray, higher = more signal.
A short description of test [8]: probe aNog binding to arrayed compounds – biochemical, biotinylated probe, 635/667 nm fluorescence, primary screen (AID 1115).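 Also: probe is biotinylated aNog protein used at 0.15 µg/mL for 1 h at 4 C; z-score combines 667 nm fluorescence of each spot with its signal to noise.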 The following applies: small-molecule microarray, higher = more signal.
In test [9] the target is Torsin-1A-interacting protein 1 (Homo sapiens) (UniProt Q5JTV8). The test can be described thus: compound microarray binding of lysate hLAP1 – cell lysate, small-molecule microarray, COS7 lysate, 635/667 nm fluorescence, primary screen (AID 1116). To be noted: 635 nm fluorescence, higher = more signal.
Sequence of Torsin-1A-interacting protein 1 (Homo sapiens) (Q5JTV8 whole entry, looked up): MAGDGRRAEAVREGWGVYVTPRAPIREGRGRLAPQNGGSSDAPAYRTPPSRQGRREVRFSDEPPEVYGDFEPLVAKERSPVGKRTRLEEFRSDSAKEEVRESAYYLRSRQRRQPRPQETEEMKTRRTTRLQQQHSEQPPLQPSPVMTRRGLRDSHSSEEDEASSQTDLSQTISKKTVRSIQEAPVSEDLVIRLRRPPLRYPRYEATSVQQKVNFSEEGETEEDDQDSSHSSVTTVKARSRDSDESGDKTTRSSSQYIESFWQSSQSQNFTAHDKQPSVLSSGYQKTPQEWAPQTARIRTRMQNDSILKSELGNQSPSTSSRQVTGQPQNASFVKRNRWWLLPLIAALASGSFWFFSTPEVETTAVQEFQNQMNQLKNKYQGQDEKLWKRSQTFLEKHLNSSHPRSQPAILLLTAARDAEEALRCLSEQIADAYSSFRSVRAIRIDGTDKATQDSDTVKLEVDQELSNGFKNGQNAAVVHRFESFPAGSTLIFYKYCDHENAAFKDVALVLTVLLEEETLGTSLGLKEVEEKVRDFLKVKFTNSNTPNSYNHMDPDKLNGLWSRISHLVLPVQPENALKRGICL
Test [10] concerns the target Alpha-bungarotoxin (Bungarus multicinctus) (UniProt P60615). The test is described as follows: compounds binding labelled alpha-BTX control protein – biochemical, small-molecule microarray, Alexa647 label, 635/667 nm fluorescence, artefact control for SMM control protein annotation, profiling panel (AID 1117). To be noted: alpha-BTX-A647 binding fluorescence, higher = more signal.

The next test deals with Albumin (Bos taurus) (UniProt P02769). The test is described as follows: compounds binding labelled BSA control protein – biochemical, small-molecule microarray, Alexa647 label, 635/667 nm fluorescence, artefact control for SMM control protein annotation, profiling panel (AID 1118).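 Also: score merges 667 nm emission intensity and signal-to-noise per printed compound spot.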 To be noted: BSA-A647 binding, fluorescence 635 nm, higher = more signal.
Sequence of Albumin (Bos taurus) (P02769 whole entry, looked up): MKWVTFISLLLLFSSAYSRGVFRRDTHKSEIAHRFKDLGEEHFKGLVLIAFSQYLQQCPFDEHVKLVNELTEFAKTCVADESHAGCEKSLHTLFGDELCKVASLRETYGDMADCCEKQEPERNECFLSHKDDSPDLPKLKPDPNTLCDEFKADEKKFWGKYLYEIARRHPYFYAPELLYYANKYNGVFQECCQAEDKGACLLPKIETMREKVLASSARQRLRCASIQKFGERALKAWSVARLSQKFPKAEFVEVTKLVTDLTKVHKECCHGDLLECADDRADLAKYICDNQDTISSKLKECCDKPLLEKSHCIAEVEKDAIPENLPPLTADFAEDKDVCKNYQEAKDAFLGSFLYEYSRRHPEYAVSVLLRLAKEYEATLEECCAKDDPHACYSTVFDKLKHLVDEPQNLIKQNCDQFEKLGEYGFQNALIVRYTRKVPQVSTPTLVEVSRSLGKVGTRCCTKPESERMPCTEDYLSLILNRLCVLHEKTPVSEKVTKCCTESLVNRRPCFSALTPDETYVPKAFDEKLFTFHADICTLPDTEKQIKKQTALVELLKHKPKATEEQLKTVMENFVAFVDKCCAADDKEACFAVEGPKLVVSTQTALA
Test [11] can be described thus: probe aXIP binding to arrayed compounds – biochemical, NeuroSMM set, 635/667 nm fluorescence, primary screen (AID 1119).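 Also: probe is the protein aXip251-270 applied at 1 µg/mL to compound-printed slides; binding of probe to printed compounds measured as 667 nm fluorescence plus signal to noise.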 The following applies: small-molecule microarray, higher = more signal, called active from +8 up or from −8 down.
Test [12] can be described thus: probe aNOTCH3 binding on compound microarray – biochemical, small-molecule microarray, 635/667 nm fluorescence, primary screen (AID 1120).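 Also: probe is a biotin-tagged antibody raised against NOTCH3 rather than NOTCH3 protein; score merges spot fluorescence near 667 nm with spot signal to noise.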 The following applies: higher = more signal.
The nature of test [13]: probe aNOTCH2 binding on compound microarray – biochemical, small-molecule microarray, 635/667 nm fluorescence, primary screen (AID 1121).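 Also: score merges feature fluorescence read at 667 nm with its signal to noise.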 To be noted: higher = more signal.
Test [14] concerns the target Carbonic anhydrase 2 (Homo sapiens) (UniProt P00918). The test is described as follows: compounds binding carbonic anhydrase 2 – biochemical, small-molecule microarray, Alexa647-labelled CAII, profiling panel (AID 1122). The following applies: CAII-A647 binding fluorescence, higher = more signal.
Test [15] is described as follows: COS7 lysate on small-molecule microarray, probe aHis, 635 nm (AID 1123).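 Also: z-score combines 667nm fluorescence intensity with signal-to-noise per printed compound spot.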 To be noted: COS7 cell lysate, fluorescence, higher = more signal.
The nature of test [16]: probe aLAP1 signal on lysate-treated microarray – cell lysate, small-molecule microarray, COS7 lysate, primary screen (AID 1124).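 Also: lysate comes from COS7 cells expressing LAP1 and is applied at 0.3 µg/mL; score merges spot fluorescence near 667 nm with signal-to-noise over triplicate slides.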 To be noted: probe aLAP1, fluorescence, higher = more signal.
A further test has as its system Sam68 (KHDRBS1). The test is described as follows: compounds binding KHDRBS1 protein – biochemical, small-molecule microarray, 635 nm fluorescence, primary screen (AID 1125).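 Also: score merges 667 nm channel intensity with signal to noise over triplicate slides.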 To be noted: higher = more signal.
Test [17] relates to Chordin-like protein 2 (CHRDL2). The test can be described thus: compounds binding chordin-like 2 – biochemical, small-molecule microarray, 635 nm fluorescence, primary screen (AID 1126).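 Also: printed compound slides probed with Chrdl2 protein at 4 µg/mL for 1 h at 4 C; score merges 667 nm emission intensity with signal to noise over three replicate slides.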 To be noted: fluorescence 635 nm, higher = more signal.
Test [18] concerns the target Concanavalin-A (Canavalia ensiformis) (UniProt P02866). The test can be described thus: compounds binding concanavalin A lectin – biochemical, small-molecule microarray, Alexa647 label, 635 nm, artefact control for SMM control protein annotation, primary screen (AID 1127).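 Also: z combines 667 nm emission intensity with signal-to-noise across three replicate slides.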 To be noted: ConA-A647 binding fluorescence, higher = more signal.

“And” between values parts separate entries of the source, which are not always exact repeats. Equal entries are not always repeated. The source made the active and inactive calls.

Sequence of Alpha-bungarotoxin (Bungarus multicinctus) (P60615 whole entry, looked up): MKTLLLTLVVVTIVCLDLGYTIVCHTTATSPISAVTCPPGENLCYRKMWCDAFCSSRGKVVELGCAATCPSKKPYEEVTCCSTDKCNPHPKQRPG
Sequence of Left-right determination factor 2 (Homo sapiens) (O00292 whole entry, looked up): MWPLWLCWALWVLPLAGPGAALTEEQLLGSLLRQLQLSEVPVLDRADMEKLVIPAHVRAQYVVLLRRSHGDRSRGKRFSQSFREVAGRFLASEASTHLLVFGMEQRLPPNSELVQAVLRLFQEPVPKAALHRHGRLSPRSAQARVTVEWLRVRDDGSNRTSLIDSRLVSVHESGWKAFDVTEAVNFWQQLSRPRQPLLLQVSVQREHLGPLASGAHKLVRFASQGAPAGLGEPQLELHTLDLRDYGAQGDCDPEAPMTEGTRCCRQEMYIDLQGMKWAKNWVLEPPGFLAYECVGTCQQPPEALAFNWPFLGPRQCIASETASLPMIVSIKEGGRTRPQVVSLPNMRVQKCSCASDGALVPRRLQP
Sequence of Concanavalin-A (Canavalia ensiformis) (P02866 whole entry, looked up): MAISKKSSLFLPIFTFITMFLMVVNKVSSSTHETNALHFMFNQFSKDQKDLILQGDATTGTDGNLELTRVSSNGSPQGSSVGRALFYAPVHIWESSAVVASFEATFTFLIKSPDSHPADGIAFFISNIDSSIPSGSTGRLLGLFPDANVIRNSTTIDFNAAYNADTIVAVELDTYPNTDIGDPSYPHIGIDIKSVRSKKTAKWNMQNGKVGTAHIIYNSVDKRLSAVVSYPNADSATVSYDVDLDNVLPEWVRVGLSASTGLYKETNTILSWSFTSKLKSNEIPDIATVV

With `C=C[C@H](OC)[C@@H](O)c1ccc(OCCO)cc1`, the composite z-score is -1.76 and -0.748 in test [1]; -1.51 and -1.36 in [3]; -1.51 and -0.219 in test [4]; -0.045 and -0.319 in [5]; -0.262 and -0.213 in test [6]; -0.276 and -0.221 in [7]. Further, the composite z-score was -0.674 and -0.402 in test [8]; 0.376 and -0.199 in test [9]; -1.55 and -1.04 in test [10]; -1.69 and -0.599 in the test with Albumin (Bos taurus); -0.437 and -0.465 in test [12]; -0.248 and -0.242 in [13]. For the same compound, the composite z-score in test [14] is 0.934 and 0.835; in [15] it was -0.358 and -0.494; in [16], 0.581 and -0.234; with Sam68 (KHDRBS1), -0.924 and -0.595; in [17] it was -2.3 and -0.674; in test [18], -2.17 and -0.715. The z-score in [2] was -0.142 and 1.09. Further, in test [11], the composite Z-score was 0.459 (inactive) and -0.239 (inactive).
On to `C[N+](C)(C)CCCCCCNC(=O)[C@@H]1C[C@@H]2C(=O)N[C@@H](CCCC[N+](C)(C)C)C(=O)N2[C@@H]1c1ccc(O)cc1`, for which the composite z-score in test [1] was -0.259 and 0.575; in test [3], 0.515 and 0.0005; in test [4], -0.529 and -0.759; in test [5], 0.458 and -0.85; in test [6], -0.144 and -0.13; in [7] it was -0.304 and -0.221. In addition, the composite z-score is -0.0281 and -0.295 in test [8]; 2.61 and 0.23 in test [9]; -0.137 and 0.0818 in test [10]; -0.595 and 0.0621 with Albumin (Bos taurus); -0.0918 and 0.0016 in [12]; -0.164 and -0.147 in test [13]. In addition, the composite z-score in [14] is 0.747 and 0.82; in test [15] it was -0.251 and 0.233; in [16], 0.774 and 0.322; in the test with Sam68 (KHDRBS1) it was -0.351 and 0.428; in test [17] it was 0.952 and 0.671; in [18], 0.197 and 0.299. Moreover, the z-score in test [2] is -0.0888 and 0.51. For the same compound, the composite Z-score in [11] was 0.722 (inactive) and 0.318 (inactive).
On to `C[N+](C)(C)CCCCNC(=O)[C@H]1C[C@H]2C(=O)N[C@@H](CCCC[N+](C)(C)C)C(=O)N2[C@H]1c1ccc(O)cc1`, for which the composite z-score in test [1] is 1.29 and 0.0427; in test [3], 1.41 and 1.47; in [4], -0.0061 and -1.63; in test [5] it was -0.426 and -1.34; in [6], -0.0685 and -0.0643; in test [7] it was -0.0011 and -0.0709. Also, the composite z-score was 0.0416 and -0.7 in test [8]; 0.699 and 0.0645 in test [9]; 0.0509 and -0.801 in [10]; -0.839 and -1.32 in the test with Albumin (Bos taurus); -0.0947 and 0.0311 in test [12]; -0.14 and -0.108 in test [13]. For the same compound, the composite z-score was 0.257 and 0.0659 in test [14]; 0.385 and 0.233 in [15]; -0.126 and -0.102 in test [16]; 1.32 and 0.681 in the test with Sam68 (KHDRBS1); 1.5 and 1.48 in [17]; 1.16 and -0.33 in test [18]. In addition, in test [2], the z-score was -0.999 and 0.723. The composite Z-score in test [11] was 0.472 (inactive) and 2.29 (inactive).
With `CC(C)=CCCC(C)=CCON=C1C[C@@H](O)[C@@H](O)[C@@H]2[C@@H]3C(=O)N([C@@H](C)c4ccccc4)C(=O)[C@@H]3CC[C@H]12`, the composite z-score in test [1] was 0.893; in test [3] it was 0.773; in [4] it was -0.282; in test [5], -0.782; in test [6] it was -0.0644; in [7], 0.265. The composite z-score is -0.44 in test [8]; 0.166 in [9]; 0.417 in [10]; 0.799 with Albumin (Bos taurus); -0.0048 in [12]; 0.296 in [13]. The composite z-score in [14] came to 0.206; in [15] it was 1.37; in test [16], 0.308; with Sam68 (KHDRBS1) it was 1.12; in test [17], 1.03; in test [18] it was 0.0996. The compound further yielded a z-score in test [2] of -0.745. The composite Z-score in test [11] was -0.501 (inactive).
